# From ChEMBL document CHEMBL3988442, “University of Dundee, Small-Polar-MMV Screening Library” (2021)
# For some of these results: Potency and affinity values are given separately.
# Key:
# Design in all cases: scale not given: direction of the effect not stated beside the values
# [1] = target: Protein translocase subunit SecA (Escherichia coli (strain K12)) (UniProt P10408); assay: Assay to Identify E. coli SecA ATPase Inhibitors; type: functional; conditions: 30 µM
# [2] = target: T1, Ubiquitin-activating enzyme e1, putative (Leishmania donovani (strain BPK282A1)) (UniProt E9BSI1); assay: Leishmania donovani Ubiquitin Activating Enzyme (LdE1); type: functional; conditions: 30 µM
# T1 sequence (whole entry): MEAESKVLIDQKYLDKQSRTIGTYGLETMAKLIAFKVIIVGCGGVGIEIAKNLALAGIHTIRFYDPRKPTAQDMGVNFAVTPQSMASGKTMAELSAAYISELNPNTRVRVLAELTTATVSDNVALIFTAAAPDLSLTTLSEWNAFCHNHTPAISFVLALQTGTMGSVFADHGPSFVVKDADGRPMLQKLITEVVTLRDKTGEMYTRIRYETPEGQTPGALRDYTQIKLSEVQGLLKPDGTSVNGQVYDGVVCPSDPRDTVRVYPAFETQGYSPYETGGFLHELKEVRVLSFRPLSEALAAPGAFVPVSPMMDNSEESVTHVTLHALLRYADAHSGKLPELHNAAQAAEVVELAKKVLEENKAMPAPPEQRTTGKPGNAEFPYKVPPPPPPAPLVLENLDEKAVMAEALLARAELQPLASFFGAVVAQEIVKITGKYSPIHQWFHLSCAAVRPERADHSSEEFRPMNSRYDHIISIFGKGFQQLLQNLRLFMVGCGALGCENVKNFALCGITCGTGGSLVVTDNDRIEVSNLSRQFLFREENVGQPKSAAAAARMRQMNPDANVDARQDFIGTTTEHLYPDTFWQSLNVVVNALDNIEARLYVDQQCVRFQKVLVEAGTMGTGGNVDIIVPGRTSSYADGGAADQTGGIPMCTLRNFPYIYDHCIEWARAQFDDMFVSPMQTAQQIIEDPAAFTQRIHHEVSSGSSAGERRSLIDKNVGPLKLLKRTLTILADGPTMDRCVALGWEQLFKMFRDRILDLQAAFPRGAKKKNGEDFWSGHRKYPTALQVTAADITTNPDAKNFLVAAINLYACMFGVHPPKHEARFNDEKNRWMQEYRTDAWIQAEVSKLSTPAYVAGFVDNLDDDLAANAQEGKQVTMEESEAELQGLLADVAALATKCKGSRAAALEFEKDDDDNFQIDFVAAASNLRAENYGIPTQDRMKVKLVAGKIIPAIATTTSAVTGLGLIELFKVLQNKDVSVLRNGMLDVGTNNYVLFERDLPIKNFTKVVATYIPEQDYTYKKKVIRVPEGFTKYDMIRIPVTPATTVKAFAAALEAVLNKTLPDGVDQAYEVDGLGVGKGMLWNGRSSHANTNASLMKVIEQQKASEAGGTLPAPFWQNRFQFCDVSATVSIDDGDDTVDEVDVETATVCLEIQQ
# [3] = target: AMP-activated protein kinase, AMPK (Homo sapiens) (UniProt P54646+O43741+P54619+Q9UGJ0+Q9Y478+Q13131+Q9UGI9); assay: AMP-dependent Kinase enzyme assay. An in vitro enzyme assay that detects ADP turnover that is directly proportional to AMPK activity. This uses naive AMPK that is activated during the assay with MK-8722; type: functional; conditions: 30 µM
# [4] = target: Sialic acid-binding Ig-like lectin 9 (Homo sapiens) (UniProt Q9Y336); assay: Hs-Siglec9 ALPHAscreen SOP 20170721; conditions: 10 µM
# Chain of Sialic acid-binding Ig-like lectin 9 (Homo sapiens) (Q9Y336 whole entry): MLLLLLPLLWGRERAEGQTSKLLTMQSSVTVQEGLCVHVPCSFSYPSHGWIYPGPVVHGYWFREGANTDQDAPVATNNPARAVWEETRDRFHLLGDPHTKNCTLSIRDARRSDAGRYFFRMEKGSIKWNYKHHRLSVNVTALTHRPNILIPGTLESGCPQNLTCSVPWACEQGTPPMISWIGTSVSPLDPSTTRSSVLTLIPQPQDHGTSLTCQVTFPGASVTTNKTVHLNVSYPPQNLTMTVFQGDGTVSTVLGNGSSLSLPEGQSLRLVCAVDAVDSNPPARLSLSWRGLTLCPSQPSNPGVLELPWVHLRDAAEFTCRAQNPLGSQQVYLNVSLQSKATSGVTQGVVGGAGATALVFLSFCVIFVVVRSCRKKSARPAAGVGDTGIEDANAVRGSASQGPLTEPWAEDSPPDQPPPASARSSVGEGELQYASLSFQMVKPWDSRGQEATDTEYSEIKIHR
# Trypanosoma cruzi = assay: Trypanosoma cruzi phosphomannomutase and mannose-1-phosphate guanylyltransferase assay; type: functional; conditions: 10 µM
# [5] = target: T2, Arginase-2, mitochondrial (Homo sapiens) (UniProt P78540); assay: in vitro enzyme assay to detect the production of urea directly proportional to the activity of Arginase II; type: functional; conditions: 33.3 µM; further: in the data most compounds retested in dose-response had high values
# T2 sequence (whole entry): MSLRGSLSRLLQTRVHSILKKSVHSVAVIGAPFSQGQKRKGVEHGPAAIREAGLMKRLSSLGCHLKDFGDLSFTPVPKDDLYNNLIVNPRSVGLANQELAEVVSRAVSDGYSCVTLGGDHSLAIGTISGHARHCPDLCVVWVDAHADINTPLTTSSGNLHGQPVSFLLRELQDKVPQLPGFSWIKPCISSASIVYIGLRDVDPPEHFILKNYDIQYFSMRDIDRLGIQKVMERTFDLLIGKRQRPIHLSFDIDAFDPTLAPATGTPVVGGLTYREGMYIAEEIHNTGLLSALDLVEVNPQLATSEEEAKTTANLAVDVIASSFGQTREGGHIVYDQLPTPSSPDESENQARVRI
# [6] = target: T3, Proteasome subunit beta (Trypanosoma cruzi) (UniProt O96673); assay: Trypanosoma cruzi proteasome chymotrypsin-like activity (TcProtChymo) assay.; further: in the data most compounds retested in dose-response had high values; type: functional; conditions: 9.37 µM
# T3 sequence (whole entry): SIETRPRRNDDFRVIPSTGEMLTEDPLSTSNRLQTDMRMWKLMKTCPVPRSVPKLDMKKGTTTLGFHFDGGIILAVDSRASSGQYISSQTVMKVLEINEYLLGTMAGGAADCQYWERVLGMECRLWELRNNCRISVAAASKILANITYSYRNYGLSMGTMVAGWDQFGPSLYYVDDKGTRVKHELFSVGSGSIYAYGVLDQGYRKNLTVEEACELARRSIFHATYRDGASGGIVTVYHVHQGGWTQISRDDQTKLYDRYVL
# Homo sapiens = organism: Homo sapiens; assay: To identify inhibition of the IFN signalling (Jak-Stat) pathway via expression of an eGFP reporter gene under the control of an IFN-stimulated response element (ISRE) containing MxA promoter.; type: functional; conditions: 30 µM
# [7] = target: T4, Tyrosyl-tRNA synthetase, putative (Trypanosoma cruzi (strain CL Brener)) (UniProt Q4DSP6); assay: Trypanosoma cruzi tyrosyl tRNA synthetase (TcYRS) _High Tyrosine SOP; type: functional; conditions: 30 µM; further: in the data most compounds retested in dose-response had high values
# T4 sequence (whole entry): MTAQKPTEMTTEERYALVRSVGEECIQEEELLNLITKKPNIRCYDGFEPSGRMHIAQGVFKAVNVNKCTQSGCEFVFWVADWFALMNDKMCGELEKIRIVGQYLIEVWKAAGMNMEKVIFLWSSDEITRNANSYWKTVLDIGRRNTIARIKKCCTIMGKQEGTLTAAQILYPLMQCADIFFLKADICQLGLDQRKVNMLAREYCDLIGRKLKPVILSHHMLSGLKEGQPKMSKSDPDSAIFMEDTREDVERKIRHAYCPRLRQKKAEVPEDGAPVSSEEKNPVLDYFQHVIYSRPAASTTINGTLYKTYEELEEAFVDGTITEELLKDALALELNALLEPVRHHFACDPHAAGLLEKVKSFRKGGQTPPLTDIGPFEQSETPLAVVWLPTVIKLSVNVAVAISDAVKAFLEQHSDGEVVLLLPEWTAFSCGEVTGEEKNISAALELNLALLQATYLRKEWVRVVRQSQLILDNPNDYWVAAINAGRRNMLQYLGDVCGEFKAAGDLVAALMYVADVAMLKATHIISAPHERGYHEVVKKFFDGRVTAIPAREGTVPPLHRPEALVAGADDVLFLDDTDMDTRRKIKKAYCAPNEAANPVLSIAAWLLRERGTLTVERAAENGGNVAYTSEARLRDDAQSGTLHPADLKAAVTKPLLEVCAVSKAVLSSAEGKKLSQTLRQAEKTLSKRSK
# [8] = target: T4, Tyrosyl-tRNA synthetase, putative (Trypanosoma cruzi (strain CL Brener)); assay: Trypanosoma cruzi tyrosyl tRNA synthetase (TcYRS) SOP; type: functional; conditions: 30 µM
# [9] = target: Chromo domain-containing protein 1 (Saccharomyces cerevisiae (strain ATCC 204508 / S288c) (Baker's yeast)) (UniProt P32657); assay: ScCHD-1 Enzyme Inhibition Assay; type: functional; conditions: 30 µM; further: in the data most compounds retested in dose-response had high values
# Chain of Chromo domain-containing protein 1 (Saccharomyces cerevisiae (strain ATCC 204508 / S288c) (Baker's yeast)) (P32657 whole entry, the tested form may be a part): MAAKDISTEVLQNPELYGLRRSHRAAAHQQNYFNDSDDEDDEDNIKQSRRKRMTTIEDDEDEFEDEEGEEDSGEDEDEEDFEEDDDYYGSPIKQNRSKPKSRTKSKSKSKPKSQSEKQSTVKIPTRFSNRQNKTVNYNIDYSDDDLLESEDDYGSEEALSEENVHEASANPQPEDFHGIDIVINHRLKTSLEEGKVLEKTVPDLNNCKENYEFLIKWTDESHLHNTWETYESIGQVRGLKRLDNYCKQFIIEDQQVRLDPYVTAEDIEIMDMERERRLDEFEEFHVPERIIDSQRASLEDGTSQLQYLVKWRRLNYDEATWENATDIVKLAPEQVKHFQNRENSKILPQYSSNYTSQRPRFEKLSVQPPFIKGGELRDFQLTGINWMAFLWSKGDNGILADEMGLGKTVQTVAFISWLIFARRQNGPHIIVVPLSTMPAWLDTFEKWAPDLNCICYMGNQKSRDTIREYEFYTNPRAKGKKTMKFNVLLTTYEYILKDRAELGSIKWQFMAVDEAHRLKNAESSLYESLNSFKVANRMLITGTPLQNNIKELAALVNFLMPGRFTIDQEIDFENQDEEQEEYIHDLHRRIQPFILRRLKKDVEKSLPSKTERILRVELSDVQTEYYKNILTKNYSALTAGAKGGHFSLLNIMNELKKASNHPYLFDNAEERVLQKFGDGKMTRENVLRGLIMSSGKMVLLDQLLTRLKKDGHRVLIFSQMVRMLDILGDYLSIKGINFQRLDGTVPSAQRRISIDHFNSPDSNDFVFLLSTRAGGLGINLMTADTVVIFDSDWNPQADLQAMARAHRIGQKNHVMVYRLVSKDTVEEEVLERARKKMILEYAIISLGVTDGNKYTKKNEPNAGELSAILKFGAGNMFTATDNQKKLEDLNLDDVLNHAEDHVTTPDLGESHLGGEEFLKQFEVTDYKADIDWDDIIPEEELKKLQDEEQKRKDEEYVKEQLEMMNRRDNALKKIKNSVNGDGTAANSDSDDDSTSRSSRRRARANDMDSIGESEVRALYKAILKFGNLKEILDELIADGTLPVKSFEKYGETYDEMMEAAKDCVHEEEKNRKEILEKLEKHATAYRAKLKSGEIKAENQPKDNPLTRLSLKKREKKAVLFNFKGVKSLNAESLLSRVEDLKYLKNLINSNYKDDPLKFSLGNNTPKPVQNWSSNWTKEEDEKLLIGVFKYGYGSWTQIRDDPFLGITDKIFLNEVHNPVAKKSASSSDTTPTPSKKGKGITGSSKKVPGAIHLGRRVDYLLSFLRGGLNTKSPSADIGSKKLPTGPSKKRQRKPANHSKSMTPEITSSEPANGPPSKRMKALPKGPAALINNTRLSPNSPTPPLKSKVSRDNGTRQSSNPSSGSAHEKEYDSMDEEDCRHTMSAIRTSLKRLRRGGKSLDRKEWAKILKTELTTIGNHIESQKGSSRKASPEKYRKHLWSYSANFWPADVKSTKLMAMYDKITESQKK
# Chain of Protein translocase subunit SecA (Escherichia coli (strain K12)) (P10408 whole entry): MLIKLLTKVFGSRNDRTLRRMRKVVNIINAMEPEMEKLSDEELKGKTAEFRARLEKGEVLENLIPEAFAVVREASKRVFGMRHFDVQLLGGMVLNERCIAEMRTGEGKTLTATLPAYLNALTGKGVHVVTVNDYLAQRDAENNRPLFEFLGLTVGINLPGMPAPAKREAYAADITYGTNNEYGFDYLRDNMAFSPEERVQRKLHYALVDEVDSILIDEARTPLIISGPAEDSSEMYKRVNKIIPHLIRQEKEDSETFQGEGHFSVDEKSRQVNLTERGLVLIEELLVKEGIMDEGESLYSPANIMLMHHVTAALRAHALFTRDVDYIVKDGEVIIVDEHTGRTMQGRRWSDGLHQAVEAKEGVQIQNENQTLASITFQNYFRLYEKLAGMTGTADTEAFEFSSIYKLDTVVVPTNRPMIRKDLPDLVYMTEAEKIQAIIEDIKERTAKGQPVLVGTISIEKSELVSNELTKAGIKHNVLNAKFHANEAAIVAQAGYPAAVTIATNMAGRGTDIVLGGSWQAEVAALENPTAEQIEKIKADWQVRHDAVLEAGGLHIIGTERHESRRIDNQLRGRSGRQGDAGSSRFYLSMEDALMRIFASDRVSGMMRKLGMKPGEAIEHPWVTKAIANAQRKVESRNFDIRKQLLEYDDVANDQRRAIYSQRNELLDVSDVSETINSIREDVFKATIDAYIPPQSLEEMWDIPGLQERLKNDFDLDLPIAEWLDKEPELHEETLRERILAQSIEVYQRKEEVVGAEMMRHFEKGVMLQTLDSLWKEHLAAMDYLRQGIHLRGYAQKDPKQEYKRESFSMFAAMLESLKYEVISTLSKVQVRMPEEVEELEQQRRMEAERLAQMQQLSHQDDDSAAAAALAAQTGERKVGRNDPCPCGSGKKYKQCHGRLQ
Structure (SMILES),Percent Effect [1],Percent Effect [2],Percent Effect [3],Percent Effect [4],Percent Effect (Trypanosoma cruzi),Percent Effect [5],Percent Effect [6],Percent Effect (Homo sapiens),Percent Effect [7],Percent Effect [8],Percent Effect [9]
CC1CCN(C(CNC(=O)CCn2cccn2)c2cccs2)CC1 (stereo unspecified),-0.447%,13.3%,-0.997%,10.3%,2.82%,8.85%,26.5%,4.2%,6.01%,21%,-5.13%
CCCc1n[nH]c(C2CN(C(=O)C3=COCCC3)CCO2)n1 (stereo unspecified),-3.49%,2.63%,-0.787%,5.25%,2.52%,1.44%,-2.96%,2.6%,2.46%,1.24%,10.7%
Cc1cccc(-c2nc(C)nn2CC(=O)NC2CCCC2)c1,-5.38%,23.4%,-6.06%,8.2%,6.93%,3.2%,18.6%,5.48%,9.71%,26.8%,-9.1%
O=C(COCC1CC1)N1CCCC(n2cncn2)C1 (stereo unspecified),1.39%,10.8%,-12%,-7.81%,-3.3%,-2.81%,13%,12.5%,1.48%,16.1%,-2.64%
c1cncc(OCc2noc3c2CN(Cc2ccoc2)CC3)c1,-1.69%,22.7%,-8.08%,-0.376%,3.93%,-2.99%,22.7%,8.21%,5.29%,15.4%,-11.2%
CCC(=O)N1CCc2[nH]cnc2C12CCN(C(=O)c1snnc1C)CC2,-0.279%,5.33%,-6.44%,8.1%,0.876%,10.9%,13.8%,23.3%,0.546%,13.6%,-1.51%
Cc1nc(CN2CC3(CCN(c4ncc(F)cn4)C3)CC2=O)cs1 (stereo unspecified),-1.99%,0%,8.52%,6.6%,-0.69%,1.94%,0.348%,7.34%,3.17%,8.97%,-4.69%
Cc1nc(CNC(=O)NCC(O)c2ccc(F)c(F)c2)cs1 (stereo unspecified),-1.38%,10.8%,1.17%,-3.81%,3.25%,-3.51%,16.3%,23.3%,7.92%,18.3%,-5.03%
O=C(C1CCC1)N1CCN(Cc2ccsc2)[C@H]2CS(=O)(=O)C[C@H]21,-4.53%,2.6%,1.04%,4.76%,-5.41%,1.38%,15.8%,2.92%,2.15%,3.7%,-0.294%
COCc1cccc(CNCc2c(C)nn(C)c2N(C)C)c1,-6.8%,18.9%,-21.5%,9.53%,7.64%,-4.01%,12.4%,4.56%,7.39%,23.5%,-13.6%
CCc1noc(C(C)N2CCC(C(=O)Nc3cnn(CC)c3)CC2)n1 (stereo unspecified),-1.91%,1.27%,3.92%,-3.56%,1.54%,2.37%,7.72%,8.57%,-4.17%,-10.1%,-28.9%
